According to the supplement of paper PMC8007513:
Structures can show the parent of a compound that is named as a salt. ± gives the standard error. The campaign covered roughly 1,300 compounds. About 75 (6%) showed an effect of 50% or more. Shown is part of a subset that was picked to be rich in strong results.

System: Trichoderma virens ATCC 9645
Assay: growth yield (OD600) relative to untreated control; higher = less growth inhibition
Settings: compound concentration: 100 uM
Outline: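 For each 96-well plate, 100 μl aliquots were prepared with Trichoderma virens ATCC 9645 spores suspended at 15,000 spores ml^−1 in potato dextrose broth. The spores had been harvested from potato dextrose agar plates after 7 days. Library compounds were present at 100 μM final, some wells also receiving a biocide at 200 ng ml^−1, and plates were grown at 30 °C with OD600 read on a BioTek EL800 at 40 h and 72 h. Reported growth, relative to the control lacking both agents, is the mean of duplicate screens.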

Row | Compound | growth yield (40 h) | growth yield (72 h)
1 | N=C(N)c1ccc(OCCCCCOc2ccc(C(=N)N)cc2)cc1 [Pentamidine isethionate] | 1.91 ± 0.95% | 1.78 ± 0.52%
2 | OCCOCCN1CCN(C2=Nc3ccccc3Sc3ccccc32)CC1 [Quetiapine hemifumarate] | 108 ± 15% | 106 ± 12%
3 | CN(C)/N=N/c1[nH]cnc1C(N)=O [Dacarbazine] | 95.6 ± 1.9% | 98 ± 3.4%
4 | CN(C)[C@@H]1C(O)=C(C(N)=O)C(=O)[C@@]2(O)C(O)=C3C(=O)c4c(O)ccc(Cl)c4[C@@](C)(O)[C@H]3C[C@@H]12 [Chlortetracycline hydrochloride] | 90.54 ± 0.32% | 90.93 ± 0.32%
5 | CCN(CC)CCOC(=O)C(c1ccccc1)c1ccccc1 [Adiphenine hydrochloride] | 98.8 ± 7.6% | 96.9 ± 5.5%
6 | CCC(C)(C)C(=O)O[C@H]1C[C@@H](C)C=C2C=C[C@H](C)[C@H](CC[C@@H]3C[C@@H](O)CC(=O)O3)[C@H]21 [Simvastatin] | 103 ± 1.3% | 96.2 ± 4.5%
7 | Nc1ncn(C2OC(CO)C(O)C2O)c(=O)n1 (stereo not drawn) [Azacytidine-5] | 89.4 ± 5.9% | 88.4 ± 4.3%
8 | Cc1ccc2c(c1)c1c3n2CCNC3CCC1 (stereo not drawn) [Pirlindole mesylate] | 101 ± 1.1% | 104 ± 2.5%
9 | C[C@H]1c2cccc(O)c2C(=O)C2=C(O)[C@]3(O)C(=O)C(C(N)=O)=C(O)[C@@H](N(C)C)[C@@H]3[C@@H](O)[C@@H]21 [Doxycycline hydrochloride] | 93.2 ± 1.8% | 92.7 ± 2.7%
10 | O=C(CCCN1CCC(O)(c2ccc(Br)cc2)CC1)c1ccc(F)cc1 [Bromperidol] | 104.4 ± 0.48% | 105.4 ± 0.1%
11 | NS(=O)(=O)c1cc2c(cc1C(F)(F)F)NCNS2(=O)=O [Hydroflumethiazide] | 102 ± 2.4% | 100 ± 3.1%
12 | CC(C)N1CCN(c2ccc(OCC3COC(Cn4cncn4)(c4ccc(Cl)cc4Cl)O3)cc2)CC1 (stereo not drawn) [Terconazole] | 82.44 ± 0.16% | 88.4 ± 1.1%
13 | O=C1c2cccc3c2[C@H](CCC3)CN1[C@@H]1CN2CCC1CC2 [Palonosetron hydrochloride] | 103 ± 6% | 99 ± 4.2%
14 | Cc1cc2cc3c(C)cc(=O)oc3c(C)c2o1 [Trioxsalen] | 42.1 ± 0.48% | 73.7 ± 4.5%
15 | CC(=O)Nc1ccc(CC(=O)O)cc1 [Actarit] | 106 ± 5.4% | 102 ± 3.4%
16 | CCCCC(C)(O)C/C=C/[C@H]1[C@H](O)CC(=O)[C@@H]1CCCCCCC(=O)OC (mixture of isomers) [Misoprostol] | 105 ± 1.3% | 109 ± 4.1%
17 | O=C1C(CC[S+]([O-])c2ccccc2)C(=O)N(c2ccccc2)N1c1ccccc1 (stereo not drawn) [Sulfinpyrazone] | 102 ± 1.1% | 106 ± 2.1%
18 | N=C(N)NCCN1CCCCCCC1 [Guanethidine sulfate] | 99.6 ± 1.1% | 100.79 ± 0.1%
19 | OCCN1CCN(CCCN2c3ccccc3Sc3ccc(C(F)(F)F)cc32)CC1 [Fluphenazine dihydrochloride] | 44 ± 6.2% | 90.3 ± 8.9%
20 | OC(CNCC(O)C1CCc2cc(F)ccc2O1)C1CCc2cc(F)ccc2O1 (stereo not drawn) [Nebivolol hydrochloride] | 95 ± 16% | 114 ± 14%
21 | Cn1c(=O)c2c(ncn2CC(=O)O)n(C)c1=O [Acefylline] | 96.6 ± 1.9% | 95.12 ± 0.94%
22 | CCC(=O)O[C@@H](O[P@](=O)(CCCCc1ccccc1)CC(=O)N1C[C@H](C2CCCCC2)C[C@H]1C(=O)O)C(C)C [Fosinopril] | 109.8 ± 0.48% | 103 ± 3.5%

Row | Compound | growth yield (40 h) | growth yield (72 h)
23 | CC1(C)O[C@@H]2C[C@H]3[C@@H]4C[C@H](F)C5=CC(=O)C=C[C@]5(C)[C@H]4[C@@H](O)C[C@]3(C)[C@]2(C(=O)CO)O1 [Flunisolide] | 100.5 ± 0.48% | 96.5 ± 1.3%
24 | CSc1ccc2c(c1)C(N1CCN(C)CC1)Cc1ccccc1S2 (stereo not drawn) [Methiothepin maleate] | 43.5 ± 3.5% | 75.4 ± 3.2%
25 | CN1[C@@H]2CC[C@H]1C[C@@H](OC(c1ccccc1)c1ccccc1)C2 [Benztropine mesylate] | 105 ± 3.6% | 102 ± 1.7%
26 | CC1(C)O[C@@H]2C[C@H]3[C@@H]4CCC5=CC(=O)C=C[C@]5(C)[C@H]4[C@@H](O)C[C@]3(C)[C@]2(C(=O)CO)O1 [Desonide] | 109 ± 11% | 98.7 ± 6.6%
27 | Nc1cc(N2CCCCC2)nc(N)[n+]1[O-] [Minoxidil] | 104 ± 3.2% | 102 ± 1.3%
28 | CCN(CC)CCOc1ccc(C(=C(Cl)c2ccccc2)c2ccccc2)cc1 [Clomiphene citrate (Z,E)] | 1.75 ± 1.1% | 2.2 ± 0.1%
29 | Clc1ccccc1C(c1ccccc1)(c1ccccc1)n1ccnc1 [Clotrimazole] | 2.38 ± 1.8% | 1.89 ± 1.1%
30 | CN(C)[C@@H]1C(O)=C(C(=O)NCNCCCC[C@H](N)C(=O)O)C(=O)[C@@]2(O)C(O)=C3C(=O)c4c(O)cccc4[C@@](C)(O)[C@H]3C[C@@H]12 [Lymecycline] | 82.1 ± 2.7% | 73.83 ± 0.63%
31 | COC(=O)C1=C(C)NC(C)=C(C(=O)OC)C1c1ccccc1[N+](=O)[O-] [Nifedipine] | 44.2 ± 1.3% | 53.1 ± 1.1%
32 | N=C(NCCCCCCNC(=N)NC(=N)Nc1ccc(Cl)cc1)NC(=N)Nc1ccc(Cl)cc1 [Chlorhexidine] | 2.7 ± 1.4% | 2.31 ± 0.84%
33 | Cc1cc(C)nc(NS(=O)(=O)c2ccc(N)cc2)n1 [Sulfamethazine sodium salt] | 106 ± 4.5% | 101 ± 2.2%
34 | COc1cc2ncnc(Nc3ccc(F)c(Cl)c3)c2cc1OCCCN1CCOCC1 [Gefitinib] | 7.47 ± 0.16% | 6.29%
35 | CN(C)c1ccc(O)c2c1C[C@H]1C[C@H]3[C@H](N(C)C)C(O)=C(C(N)=O)C(=O)[C@@]3(O)C(O)=C1C2=O [Minocycline hydrochloride] | 95.3 ± 0.64% | 97.4 ± 2%
36 | CCCCC(CC)CN1CN(CC(CC)CCCC)CC(C)(N)C1 (stereo not drawn) [Hexetidine] | 105 ± 3.2% | 118 ± 6.3%
37 | C[C@@H]1C[C@H]2[C@@H]3C[C@H](F)C4=CC(=O)C=C[C@]4(C)[C@@]3(F)[C@@H](O)C[C@]2(C)[C@@]1(O)C(=O)COC(=O)C(C)(C)C [Flumethasone pivalate] | 106 ± 7.2% | 104 ± 5.3%
38 | O=C1c2cccc(O)c2C(=O)c2c(O)cccc21 [1,8-Dihydroxyanthraquinone] | 85.8 ± 11% | 87.2 ± 8.7%
39 | COc1cc(N)c(Cl)cc1C(=O)NC1CCN(CCCOc2ccc(F)cc2)CC1OC (stereo not drawn) [Cisapride] | 108% | 109%
40 | CCOc1ccccc1OCC1CNCCO1 (stereo not drawn) [Viloxazine hydrochloride] | 99.6 ± 1.8% | 96.4 ± 1.4%
41 | CN(C)[C@@H]1C(O)=C(C(N)=O)C(=O)[C@@]2(O)C(O)=C3C(=O)c4c(O)cccc4[C@@](C)(O)[C@H]3C[C@@H]12 [Tetracycline hydrochloride] | 95.9% | 76.2 ± 15%
42 | NS(=O)(=O)c1cc(C2(O)NC(=O)c3ccccc32)ccc1Cl (stereo not drawn) [Chlorthalidone] | 102 ± 3.6% | 105 ± 3.7%
43 | OC(CCN1CCCCC1)(c1ccccc1)C1CC2C=CC1C2 (stereo not drawn) [Biperiden hydrochloride] | 104 ± 2.9% | 105 ± 1.9%
44 | COc1ccccc1N1CCN(CC(O)COc2cccc3ccccc23)CC1 (stereo not drawn) [Naftopidil dihydrochloride] | 97.4 ± 1.1% | 110.22 ± 0.1%

Row | Compound | growth yield (40 h) | growth yield (72 h)
45 | CCOC(=O)O[C@]1(C(=O)OCCl)CC[C@H]2[C@@H]3CCC4=CC(=O)C=C[C@]4(C)[C@H]3[C@@H](O)C[C@@]21C [Loteprednol etabonate] | 97.7 ± 3.6% | 97.4 ± 3.5%
46 | CN(C)CCN(Cc1ccccc1)c1ccccn1 [Tripelennamine hydrochloride] | 107 ± 1.4% | 100 ± 1.6%
47 | C#C[C@]1(O)CC[C@H]2[C@@H]3CCC4=Cc5oncc5C[C@]4(C)[C@H]3CC[C@@]21C [Danazol] | 83.39 ± 0.79% | 87.15 ± 0.32%
48 | CCOC(=O)[C@H](CCc1ccccc1)N[C@H]1CCc2ccccc2N(CC(=O)O)C1=O [Benazepril hydrochloride] | 104 ± 3.5% | 105 ± 2.1%
49 | CCOC1O[C@H]([C@@H](COCc2ccccc2)OCc2ccccc2)[C@H](OCc2ccccc2)[C@H]1O (stereo partly drawn) [Tribenoside] | 90.2 ± 6% | 87.2 ± 6.2%
50 | CC(C(=O)O)c1ccc(-c2ccccc2)c(F)c1 (stereo not drawn) [Flurbiprofen] | 72.9 ± 3% | 86.5 ± 3.9%
51 | NC(=O)c1cc[n+](CC2=C(C(=O)[O-])N3C(=O)[C@@H](NC(=O)[C@@H](c4ccccc4)S(=O)(=O)O)[C@H]3SC2)cc1 [Cefsulodin sodium salt] | 95 ± 4.8% | 99.3 ± 3.2%
52 | COc1ccc(C(=O)NCc2ccc(OCCN(C)C)cc2)cc1OC [Itopride] | 105 ± 5.7% | 105 ± 3.7%
53 | COc1ccc(C(Cl)=C(c2ccc(OC)cc2)c2ccc(OC)cc2)cc1 [Chlorotrianisene] | 101 ± 2.7% | 96.7 ± 1.5%
54 | COc1cc2nc(N3CCN(C(=O)c4ccco4)CC3)nc(N)c2cc1OC [Prazosin hydrochloride] | 105 ± 5.7% | 101 ± 1.4%
55 | CO[C@H]1/C=C/O[C@@]2(C)Oc3c(C)c(O)c4c(O)c(c(/C=N/N5CCN(C6CCCC6)CC5)c(O)c4c3C2=O)NC(=O)/C(C)=C\C=C\[C@H](C)[C@H](O)[C@@H](C)[C@@H](O)[C@@H](C)[C@H](OC(C)=O)[C@@H]1C [Rifapentine] | 84.5% | 94%
56 | COc1cc([S+](C)[O-])ccc1-c1nc2cccnc2[nH]1 (stereo not drawn) [Sulmazole] | 99.4 ± 2.2% | 98 ± 1.7%
57 | COc1cc2nc(N(C)CCCNC(=O)C3CCCO3)nc(N)c2cc1OC (stereo not drawn) [Alfuzosin hydrochloride] | 104.7 ± 0.79% | 105 ± 3.6%
58 | CCCCNc1ccc(C(=O)OCCN(C)C)cc1 | 99.752 ± 2.2e-14% | 102 ± 3.4%
59 | OCCN1C[C@H](O)[C@@H](O)[C@H](O)[C@H]1CO [Miglitol] | 101 ± 3% | 103 ± 3.1%
60 | N=C(N)N/N=C/c1c(Cl)cccc1Cl [Guanabenz acetate] | 91.5 ± 1.9% | 90.7 ± 3.2%
61 | Oc1ccc(OCc2ccccc2)cc1 [Monobenzone] | 48.6 ± 0.64% | 53.3 ± 1.7%
62 | CCc1oc2ccccc2c1C(=O)c1cc(Br)c(O)c(Br)c1 [Benzbromarone] | 40.7 ± 5.7% | 77.8 ± 4.8%
63 | O=C1c2c(O)ccc(O)c2C(=O)c2c(NCCNCCO)ccc(NCCNCCO)c21 [Mitoxantrone dihydrochloride] | 2.86 ± 2.9% | 0.21 ± 0.21%
64 | CCC(C)(C)c1ccc(CC(C)CN2C[C@@H](C)O[C@@H](C)C2)cc1 (stereo partly drawn) [Amorolfine hydrochloride] | 4.45 ± 0.32% | 2.94 ± 0.21%
